Hits are enriched below; roughly 7.5% of the tested compounds scored in any of these assays.
FLuc modulator = counter-screen for miR-21 project: firefly luciferase inhibitors or activators | purified FLuc, Km substrates, luminescence inhibition | Potency, µM (doses to about 57.5 µM), for the others: at the top dose activity change, negative = inhibition, actives largely listed as inhibitors | 360,000 compounds, 6.9% hits;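 further: plate controls were vehicle for no effect and reference inhibitor for full effect; nearly all actives have a fitted effect of over 55% in size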
Target sequence (P08659 whole entry, looked up): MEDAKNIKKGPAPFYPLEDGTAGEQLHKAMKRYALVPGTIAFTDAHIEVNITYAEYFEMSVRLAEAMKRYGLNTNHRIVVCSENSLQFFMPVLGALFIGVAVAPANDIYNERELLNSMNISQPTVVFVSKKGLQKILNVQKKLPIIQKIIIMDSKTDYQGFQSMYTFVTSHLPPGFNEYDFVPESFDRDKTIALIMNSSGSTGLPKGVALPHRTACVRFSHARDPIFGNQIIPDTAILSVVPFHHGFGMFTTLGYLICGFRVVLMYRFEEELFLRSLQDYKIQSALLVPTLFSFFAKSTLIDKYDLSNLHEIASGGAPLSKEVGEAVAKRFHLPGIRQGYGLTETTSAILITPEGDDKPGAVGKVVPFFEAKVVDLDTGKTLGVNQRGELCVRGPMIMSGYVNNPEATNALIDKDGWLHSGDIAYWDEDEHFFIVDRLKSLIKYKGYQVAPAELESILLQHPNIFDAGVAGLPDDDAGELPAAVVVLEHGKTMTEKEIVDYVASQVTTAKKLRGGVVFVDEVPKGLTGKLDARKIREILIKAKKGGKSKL
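Purified P. pyralis luciferase (10nM final) with 10uM D-luciferin and 10uM ATP (Km levels) in 50mM Tris acetate pH 7.5, 10mM Mg acetate, 0.01% Tween-20, 0.05% BSA; qHTS 6-point titration, ~60 µM downward; luminescence read.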
SMN2 splice enh = increases expression of the SMN2 splice variant. HEK293 SMN2-luciferase splicing reporter, luminescence, 30-36 h. Potency, µM (doses to about 46.1 µM), for the others: top-dose activity change, positive = activation, hits mostly activators. 210,000 compounds, 2.8% hits; further: % of control where 0% means no effect; nearly all actives have a fitted effect of over 55% in size
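HEK293 cells carry an SMN2 […]–luciferase reporter in which exon 7 inclusion puts luciferase in frame. Cells were plated 10-12 h before compound addition, then incubated 30-36 h at 37C. ONE-Glo luminescence was read; sodium butyrate at 4.5 mM final served as control.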
NPC1 promoter act = activates the NPC1 promoter; Potency, µM (doses to about 9.22 µM), without a hit: top-dose activation, most hits filed as activators; 320,000 compounds, 2.4% hits; Huh7 NPC1 promoter luciferase reporter, 24 h; further: % of control where 0% means no effect; nearly all actives have a fitted effect of over 60% in size
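Luminescence read-out of NPC1 promoter-driven luciferase in stably transfected Huh7 cells; compounds delivered in DMSO and left 24 h at 37C, 5% CO2, qHTS titration format.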
ELG1 genotox = induces genotoxicity in HEK293T cells with luciferase-tagged ELG1; HEK293T ELG1-luciferase reporter, luminescence, 16 h; Potency, µM (doses to about 46 µM), for inactives: at the highest dose activity change, positive = activation, hits mostly activators; 330,000 compounds, 1.3% hits; AID 504466; further: % of control where 0% means no effect; nearly all actives have a fitted effect of over 60% in size
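Genotoxicity was scored as increased ELG1-luciferase reporter signal, measured by ONE-Glo luminescence (30 min, room temperature). Compound or vehicle exposure of the HEK293T reporter cells lasted 16 hr at 37°C.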
Luc counter = counter-screen: inhibitors of Kinase-Glo firefly luciferase; Q27757; Kinase-Glo luciferase, ATP luminescence, 8 min; Potency, µM (titrated, usually from 38.3 µM), inactives show at the top dose activity change, negative = inhibition, usual class: inhibitors; 200,000 compounds, 0.28% hits; AID 1379; further: on the % scale 0 is the no-effect control and ±100 the full control effect; nearly all actives have a fitted effect of over 60% in size
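Compounds were added to a substrate mix at pH 7.2 (50 mM imidazole, 10 uM ATP, within the enzyme's linear range), followed by Kinase-Glo detection reagent; luminescence was measured after 8 minutes at ambient temperature.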
Rab9 promoter act = activates the Rab9 promoter; Huh7 Rab9 promoter-luciferase reporter, luminescence, 24 h; Potency, µM (titrated, usually from 9.22 µM), without a hit: top-dose activation, negative = inhibition, most hits filed as activators; 320,000 compounds, 2.8% hits; further: % of control where 0% means no effect; nearly all actives have a fitted effect of over 60% in size
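Quantitative HTS format; Huh7 Rab9-luciferase reporter cells (1500/well) receive compound 2 h post-plating, incubate 24 h at 37 °C, then get luciferase reagent for 10 min before luminescence reading.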
An asterisk follows results filed as active; ? = inconclusive; / = no result shown; [ ] = another dose, or the depositor's remark. The call rests on the fitted dose curve; in most records, active means well fitted curve in the direction sought with a large enough effect; inconclusive means small, poorly fitted or top-dose-only effect, or another doubt; inactive means no such curve, though single readings can be large; an effect the other way counts as inactive or inconclusive. Potency means the concentration at half of the fitted maximal effect.

SMILES	FLuc modulator	SMN2 splice enh	NPC1 promoter act	ELG1 genotox	Luc counter	Rab9 promoter act
COc1ccc(NS(=O)(=O)c2cc3[nH]c(=O)c(=O)[nH]c3cc2C)cc1OC	-1.4%	/	/	/	/	/
O=C(c1ccccc1)c1nnc(-c2ccccc2F)o1	0.536µM*	26.2%	16.3%	16.4µM*	?	24.0%
Cc1c2cn[nH]c(=O)c2c(C)n1-c1ccccc1	6.01µM*	/	2.6%	17.6%	/	4.3%
O=C(O)[C@H]1CCCC[C@@H]1C(=O)Nc1nc2ccccc2[nH]1	/	-5.5%[9.22 µM]	/	/	-3.9%[7.66 µM]	/
COc1cc(/C=C/C(=O)NC(=O)c2ccccc2O)ccc1OC(C)=O	3.01µM*	/	?	?	/	?
O=C(CCC(=O)c1ccc(Oc2ccccc2)cc1)Nc1ccc(C(=O)O)cc1	19µM*	/	-0.7%	-0.2%	/	-0.4%
COc1ccc(/C=C2/C(=O)N(c3ccccc3)N=C2C)cc1Br	13.5µM*	/	-6.6%	16.2%	/	-4.5%
COc1ccc(Cn2c(SCC(=O)NCc3ccc(Cl)cc3)nc3ccsc3c2=O)cc1	-1.0%	/	/	/	/	/
COc1cccc(COC(=O)c2ccc(-c3nnn(Cc4cccc(OC)c4)n3)cc2)c1	1.6%	8.3%	/	/	/	/
CC(=O)Nc1ccc(NC(=O)/C=C/c2ccccc2)cc1	?	6.5%	4.1%	-6.1%	10.8%	6.1%
O=C(OCC(=O)N1CCN(C(=O)c2ccco2)CC1)c1cc(-c2ccco2)nc2ccccc12	15.1µM*	-6.5%	-5.1%	-2.0%	-3.4%	-9.9%
CCN1C=CC(=C2C(=O)c3ccccc3C2=O)C=C1	0.0849µM*	0.251µM*	0.0002µM*	?	5.01µM*	0.0003µM*
CSc1cccc(NC(=O)/C=C/c2ccccc2)c1	4.78µM*	?	3.16µM*	12.6%	-1.8%	2.24µM*
COc1ccc(CNC(=O)c2cc(-c3ccc(C)c(C)c3)n[nH]2)cc1	10.7µM*	/	/	/	/	/
O=c1c(C=NCc2cccnc2)c(C(F)(F)F)[nH]n1-c1nc2ccccc2s1	1.9%	/	-1.9%	-5.6%	-6.1%	1.1%
O=C(Nc1ccccn1)c1cccs1	?	29.8%	/	/	-22.4%	/
CCc1ccc(NC(=O)c2ccc3c(c2)N(Cc2ccc(C)cc2)CCS3)cc1	?	25.1µM*	/	/	/	/
CCCc1ccc(-c2cc(C(=O)NN3CCOCC3)c3ccccc3n2)cc1	1.69µM*	?	?	7.6%	-5.7%	?
COc1ccccc1-c1nnc(SCC(=O)N2CCOCC2)o1	?	8.91µM*	14.9%	4.4%	0.9%	18.1%
O=S(=O)(c1cccc(-c2cn3cc(Cl)ccc3n2)c1)N1CCOCC1	?	/	-3.6%	-7.1%	-3.3%	-0.7%
O=C(Nc1ccccc1C(F)(F)F)c1cc2nc(-c3ccccc3)cc(-c3ccccc3)n2n1	-0.7%	1.8%	/	/	/	/
Cc1cc(C(=O)COC(=O)c2ccc(Cl)c(S(N)(=O)=O)c2)c(C)n1CC1CCCO1 (stereo not drawn)	1.51µM*	/	0.794µM*	?	/	0.708µM*
Cc1ccc(-c2nc3cc(N)ccc3o2)cc1Br	1.9µM*	/	1.26µM*	2.91µM*	/	1.78µM*
CC(=O)c1sc2c(c1C)c(=O)n(-c1ccc(Cl)cc1)c(=O)n2Cc1cc(=O)n2cc(Cl)ccc2n1	-1.0%	4.2%	/	/	/	/
COc1ccc(N=CC2=C(O)c3ccccc3C2=O)cc1	0.151µM*	3.98µM*	0.708µM*	?	4.47µM*	0.316µM*
SMILES	FLuc modulator	SMN2 splice enh	NPC1 promoter act	ELG1 genotox	Luc counter	Rab9 promoter act
Cc1c(NC(=O)c2cc(-n3cnnc3)ccc2Cl)cccc1-c1nc2ccccc2s1	0.601µM*	5.62µM*	?	9.7%	-21.6%	3.55µM*
COc1ccccc1N1CCN(S(=O)(=O)c2ccc3c(c2)CCCN3C(C)=O)CC1	-4.2%	/	/	/	/	/
COc1cccc(NC(=O)Cn2c(=O)n(Cc3ccccc3)c(=O)c3c2c2cc(C)ccc2n3C)c1	0.5%	/	/	/	/	/
O=C(Nc1nc(-c2ccccn2)cs1)C1CCCC1	23.9µM*	29.8%	28.5%	0.1%	-0.2%	?
N/C(=N\OC(=O)c1ccccc1)c1ccncc1	19µM*	25.2%	?	?	-20.4%	2.82µM*
CC1=NN(c2ccccc2)C(=O)/C1=C/c1ccc[nH]1	16.9µM*	10µM*	16.0%	?	2.1%	2.7%
COc1ccc(-n2nc(C(=O)Nc3cc(OC)c(OC)c(OC)c3)c(=O)n(C)c2=O)cc1	-5.2%	/	/	/	/	/
O=C(CSc1nnc(-c2ccco2)o1)N1CCCCC1	?	/	?	18.7%	/	3.16µM*
COc1ccc(OC)c(-c2cc(C(=O)Nc3cccc(Cl)c3C)no2)c1	-0.4%	-4.2%	/	/	/	/
CCc1sc(C(=O)Nc2nc(-c3ccccn3)cs2)cc1C	/	/	/	13.8%	/	/
C=CCNc1oc(-c2ccc(Cl)cc2)nc1C#N	/	/	/	-1.3%	/	/
N#Cc1ccc(/C=N/NC(=S)Nc2ccc(S(=O)(=O)N3CCOCC3)cc2)cc1	-17.0%	/	-3.8%	-5.2%	/	-3.7%
COc1ccc(/C=C/C(=O)Nc2ccccc2)cc1OC	13.5µM*	12.6µM*	?	?	-0.7%	3.16µM*
CC1CCN(C(=O)CSc2nnc(-c3ccco3)o2)CC1	-13.6%	-6.7%	2.0%	11.7%	11.8%	-7.2%
CCOC(=O)C1CCC(CN(Cc2ccc(OC)cc2)S(=O)(=O)c2ccc(F)c(C(=O)Nc3c(C)cccc3C)c2)CC1 (stereo not drawn)	-0.8%	/	/	/	/	/
Cc1nc(N2CCOCC2)c2cc(-c3ccccc3)sc2n1	21.3µM*	-4.9%	0.6%	2.4%	11.1%	-4.0%
CC(C(=O)Nc1ccccc1)n1nnc2sc3c(c2c1=O)CCCC3 (stereo not drawn)	-14.3%	-6.8%	/	/	/	/
COC1=C(OC)C(=O)c2ccccc2C1=O	/	-95.5%	-24.0%[46.1 µM]	/	-5.5%	-42.1%[46.1 µM]
Fc1ccc(-c2cc(-c3ccccc3)c3c(n2)-c2cc(F)ccc2OC3)cc1	2.3%	-5.3%	/	/	/	/
COc1ccc(C(=O)O/N=C(\N)c2ccccc2Cl)cc1OC	?	/	-1.0%	?	/	-1.6%
O=C1C2C3C=CC(C3)C2C(=O)N1/N=C/c1ccc(-c2ccccc2[N+](=O)[O-])o1 (stereo not drawn)	19µM*	?	17.2%	2.7%	-2.5%	23.7%
CCC(CO)Nc1ncnc2c1cnn2-c1ccc(C)cc1 (stereo not drawn)	3.38µM*	/	/	/	/	/
Cc1ccccc1C(=O)Nc1ccccc1-c1nc(-c2ccccc2)no1	-5.6%	/	/	/	/	/
Cc1ccc(-c2cc(C(=O)N/N=C/c3ccco3)[nH]n2)cc1	21.3µM*	15.8%	-0.9%	8.7%	-3.3%	14.6%
Cc1cc(=O)oc2cc(OCCc3ccccc3)ccc12	12µM*	/	14.4%	?	/	?
O=C(CC1Nc2ccccc2NC1=O)NCCc1ccccc1 (stereo not drawn)	-1.6%	-8.2%	-0.9%	-2.8%	-3.8%	-2.1%
Cc1ccc(NC(=O)Cn2ccn(-c3ccc(F)c(F)c3)c(=O)c2=O)cc1C	-0.8%	/	/	/	/	/

Screens (PubChem BioAssay)
